High-throughput results (PubChem)
In the library only some 4.8% were active in any assay of this set; here they are far more common.
DAX1 inh-1: NR0B1 (DAX1) inhibition; inhibition, % at 6.75 µM; P51843; AID 504766; hit rate 0.99% among 340,000; HEK293 Gal4-DAX1 luciferase reporter, luminescence;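 active = inhibition above the mean over all tested compounds plus 3 SD, cut at about 4.2% in these data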;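 also: 0% = DAX1-transfected cells with DMSO and 100% = empty-vector control cells with DMSO; inhibition shows as a rise in luminescence from relieved DAX1 repression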
NR1D1 modulator: modulates human Rev-erb alpha binding to DNA. P20393. Rev-erbα–FITC-DNA binding, fluorescence polarization, 90 min. activity, % at 10 µM. hit rate 0.79% among 370,000. AID 1259318;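 active = activity above about 14%, limit read from the data; passing the limit was not always enough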;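 also: 0% = DMSO wells with 35 nM protein and 100% = DMSO wells with 750 nM protein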
Target sequence (P20393 whole entry, looked up): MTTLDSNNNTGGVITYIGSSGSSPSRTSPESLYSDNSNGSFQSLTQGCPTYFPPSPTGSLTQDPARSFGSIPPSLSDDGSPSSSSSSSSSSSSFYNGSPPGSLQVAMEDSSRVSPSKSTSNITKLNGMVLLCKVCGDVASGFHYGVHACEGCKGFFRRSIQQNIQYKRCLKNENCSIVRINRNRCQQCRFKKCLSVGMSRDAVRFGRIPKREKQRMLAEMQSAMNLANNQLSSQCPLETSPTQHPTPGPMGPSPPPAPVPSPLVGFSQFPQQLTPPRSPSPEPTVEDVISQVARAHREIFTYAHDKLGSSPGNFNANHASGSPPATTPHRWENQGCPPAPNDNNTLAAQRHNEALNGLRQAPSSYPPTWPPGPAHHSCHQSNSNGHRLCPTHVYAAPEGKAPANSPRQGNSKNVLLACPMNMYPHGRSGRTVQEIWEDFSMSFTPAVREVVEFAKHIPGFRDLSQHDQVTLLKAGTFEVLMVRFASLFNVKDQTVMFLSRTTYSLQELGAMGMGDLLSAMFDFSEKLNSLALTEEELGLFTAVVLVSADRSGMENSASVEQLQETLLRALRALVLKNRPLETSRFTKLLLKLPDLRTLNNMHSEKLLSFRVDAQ
hcDAF-12 act: activators of H. contortus DAF-12 nuclear receptor; HEK293 hcDAF-12 lit1-tk-luc reporter, luminescence; 0% DMSO, 100% Δ7-dafachronic acid; activation, % at 6.8 µM; hit rate 1.4% among 370,000; AID 652067;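 active = activation above the mean of all tested compounds plus 3 SD, cut at about 5.5% in these data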;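 also: 100% = response to 3 µM Δ7-dafachronic acid high control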
hgDAF-12 ag: activates the H. glycines DAF-12 receptor ligand-binding domain; HEK293 GAL4-hgDAF12 UAS-luciferase reporter, agonist luminescence; normalized to butyrate control; activation, % at 6.8 µM; hit rate 1.8% among 370,000; AID 687014;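 active = activation above a cutoff set at the mean of all screened compounds plus 3 SD, cut at about 10% in these data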;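 also: 0% = DMSO wells and 100% = sodium butyrate wells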
DAX1 inh-2: inhibitors of DAX1 repression of SF-1 activated StAR promoter | hit rate 1.1% among 370,000 | HEK293T StAR-luciferase reporter, SF-1/DAX-1 repression relief | inhibition, % at 6.8 µM;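 active = inhibition above the mean over all tested compounds plus 3 SD, cut at about 3.6% in these data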;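 also: 0% = DAX-1 cells with DMSO and 100% = cells lacking DAX-1 with DMSO; higher inhibition means more luminescence from relief of DAX-1 repression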
ssDAF12 agonist: S. stercoralis DAF-12 activation, primary screen. HEK293 ssDAF-12/GRIP1 lit1-tk-luc reporter, luminescence; % of 3 µM dafachronic acid response. activation, % at 6.8 µM. hit rate 1% among 370,000. AID 652126;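 active = activation above the mean over all tested compounds plus 3 SD, cut at about 0.9% in these data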;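 also: 0% = DMSO-only wells and 100% = 3 µM delta7-dafachronic acid wells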
The depositor's hits bear a star; . = no result given.

SMILES	DAX1 inh-1	NR1D1 modulator	hcDAF-12 act	hgDAF-12 ag	DAX1 inh-2	ssDAF12 agonist
CCOC(=O)/C(N=Nc1ccc2c(c1)OCO2)=C(\C)O	6.3*	5	1	10	2	-1
O=C(CSC(=S)N1CCOCC1)Nc1nc(-c2ccccc2)c(-c2ccccc2)o1	5.6*	-2	0	1	1	-1
O=C(O)c1[nH]c2ccccc2c1C=NCc1ccccc1Cl	4.9*	-5	2	-1	0	0
COC(=O)C1=C(C)N(Cc2ccc(C(F)(F)F)cc2)C(=NCc2ccccc2C(F)(F)F)NC1c1ccccc1C(F)(F)F (stereo unspecified)	.	-4	-1	-3	0	-1
Cc1ccc(-c2ccc(C(=O)O)c(C)n2)cc1	3	-4	-2	1	0	-1
COc1cc(C=Nn2c(-c3ccccc3F)n[nH]c2=S)ccc1OCc1ccccc1	.	4	-3	3	-1	-1
O=C(N/N=C/C1CCCCC1)c1ccccn1	0	2	6.3*	12*	4	0
CCOC(=O)CSc1nnc(NC(=O)c2ccc3c(c2)OCO3)s1	0	5	0	2	1	-2
CCC1=NN2C(=N)/C(=C\c3cccn3-c3ccc(Br)cc3)C(=O)N=C2S1	4.7*	-5	0	1	0	-1
CCCN1CCC(=O)N(CCOc2ccccc2)CC1	0	4	-1	2	0	-1
Cc1cc(N2CCN(CC(C)(C)O)C[C@H]2C)ccc1N1CCN(CC(C)(C)O)[C@H](C)C1	.	-6	-1	2	0	-1
O=S1(=O)c2ccc(N3CCSCC3)cc2Oc2ccccc2CN1Cc1cn(Cc2ccc(Cl)cc2)nn1	.	18	-1	-2	-1	-2
N#CCC(=O)N1CCN(C=O)CC1	4.7*	1	-2	-1	-1	-2
Cc1ccc(NC(=O)c2c(C)noc2C)cc1	1	-1	0	-2	0	-1
CC(=O)Nc1nc(-c2ccc3ccccc3c2)cs1	3	3	5	13*	2	0
Nc1ccc(OCc2ccccc2)cc1[N+](=O)[O-]	0	1	1	11*	-1	-1
COc1cccc(CNC(=O)[C@H]2CCCN2C(=O)[C@H]2CCCN2C(=O)c2c(F)cccc2F)c1	.	4	1	0	0	0
COc1ccccc1N=Cc1nc(-c2ccccc2)oc1OC(C)=O	2	-1	3	1	0	0
CN(C=O)c1ccc(CSc2ccccc2)cc1	0	2	6	12*	1	-1
COC(=O)C1=C(C)N(C)C(=NCc2ccc(C(F)(F)F)cc2)NC1c1cccc(Cl)c1 (stereo unspecified)	.	-2	-1	0	0	0
CCC(=O)Nc1cc(-c2nn(C)c(=O)c3ccccc23)ccc1OC	1	2	1	0	0	-1
C[C@H]1C2CC(OC(=O)Nc3cccc(Cl)c3)C(C2)[C@H]2CCCCN21 (stereo partly specified)	.	3	-2	3	0	0
CCN(CC)C(=O)N1CCC(NC(=O)c2ccccc2)CC1	4.7*	4	-2	3	0	-1
Cn1cc(C(=O)N2CCc3ccccc32)cn1	2	-8	6.5*	5	2	1.2*
CC(=O)NCCc1nc2cc(NC(=O)c3ccc(Cl)cc3)ccc2n1C	2	-2	2	11*	2	-1
SMILES	DAX1 inh-1	NR1D1 modulator	hcDAF-12 act	hgDAF-12 ag	DAX1 inh-2	ssDAF12 agonist
COCCN1CCCc2nc(-c3ccc(Br)cc3)ccc21	.	2	1	11*	4.0*	0
CN(CC(=O)Nc1ccc(F)cc1)C(=O)c1ccc2ccccc2n1	1	1	6.0*	1	1	0
O=C(CC1CCCCC1)NCCCN1CCOCC1	-1	-3	6.1*	-1	0	-1
O=c1oc2ccccc2n1CCCOc1ccccc1	2	3	1	11*	2	-1
COc1cc(/C=C2/C(=N)N3N=C(CC(=O)N4CCOCC4)SC3=NC2=O)ccc1OCc1ccccc1F	1	.	.	.	.	.
Cc1ccc(-c2nc3c(C)cc(Br)cn3c2Cc2ccsc2)cc1	.	2	3	11*	-1	0
O=C(NCCCCC(NC(=O)c1ccccc1)C(=O)O)OCc1ccccc1 (stereo unspecified)	.	-8	2	-2	0	-2
COc1cc(/C=C(\C#N)C(=O)Nc2cccc(C(=O)O)c2)ccc1OCc1ccc(C)cc1	1	6	6.5*	9	1	0
COc1ccc(NS(=O)(=O)NC(=O)c2c[nH]c3ccccc23)cc1	0	-10	5.8*	2	0	-1
Nn1c(SCC(=O)NC2CCCCC2)nnc1-c1n[nH]c2c1CCC2	.	-3	-3	-4	-1	-1
CN(Cc1ccc(F)cc1)C(=O)CN1C(=O)C2(OCCCO2)c2ccccc21	.	0	0	0	-1	-1
Cn1cc(Br)c(C(=O)NNC(=O)Nc2ccccc2C(F)(F)F)n1	4.2*	0	0	10	1	-1
COC(=O)[C@]12C[C@H](CC(=O)NCCCCc3ccccc3)C(=O)N(CCC3=CCCCC3)C1=C[C@H](COCc1ccccc1)O[C@@H]2C	.	-6	1	1	1	-1
O=C(Nc1ccc2oc(-c3ccncc3)nc2c1)c1ccc2c(c1)OCCO2	5.7*	-6	-2	0	0	-3
CC(CCN1CCC(C(O)(c2ccccc2)c2ccccc2)CC1)Oc1cccc(C(F)(F)F)c1 (stereo unspecified)	.	-6	6.4*	1	0	0
O=S(=O)(Cc1cc(Sc2ccc(Cl)cc2)nc(-c2ccccc2)n1)c1ccccc1	0	7	-1	2	0	-1
CC(NCc1ccco1)C(=O)N1CCOCC1 (stereo unspecified)	.	5	-2	-2	1	0
CCOc1cc(/C=N/n2cnnc2)ccc1O	0	0	6.5*	0	0	-1
Cc1cccc(NC(=O)Nc2ccc(C#N)cc2)n1	-2	10	-3	6	-1	-2
O=C1c2ccccc2/C(=C\c2ccc(Br)nc2)N1c1ccccc1	.	-1	1	2	1	1
Cc1nn(-c2ccccc2)c2sc(C(=O)NCC3CCCO3)cc12 (stereo unspecified)	.	-3	0	-1	-2	-2
COc1ccc(/C=N/Nc2ccc(C(=O)O)cc2)cc1Br	-2	0	4	4	4.0*	-1
Cc1ccc(/C=C/C(=O)Nc2nccs2)o1	3	1	2	7	2	-1
Cc1ccc(OC2CCN(C(=O)[C@@H](Cc3ccccc3)NC(=O)[C@H]3O[C@@H](n4ccc(=O)[nH]c4=O)[C@H](O)[C@@H]3O)CC2)cc1	.	-3	-1	0	1	-1
